Sampled rows, rich in hits. Any-hit rate of the full collection: about 0.85%.
aGlu spleen mod: inhibitors or activators of human alpha-glucosidase in spleen homogenate. P10253. human spleen homogenate, 4-MU-alpha-glucoside fluorescence. Potency, µM (top dose mostly 79.9 µM), for the others: at the top dose activity change, negative = inhibition, hits mostly inhibitors. hit rate 0.006% among 240,000. AID 2112;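 also: potency is read from the fitted curve at half-maximal effect; 0% = enzyme with vehicle and -100% = no enzyme basal signal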
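Enzyme source: human spleen homogenate, 1 ug/well. Buffer 50 mM citric acid/K phosphate pH 5.0, 0.01% Tween-20. 4-MU-alpha-glucoside 1 mM; 37 C x 40 min; NaOH/glycine stop; fluorescence.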
GAA inhib: blocks human lysosomal alpha-glucosidase | P10253 | purified human GAA, 4-MU-alpha-glucoside fluorescence | Potency, µM (titrated, usually from 76.9 µM), inactives show top-dose activity change, negative = inhibition, most hits filed as inhibitors | hit rate 0.005% among 200,000;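 also: potency is read from the fitted curve at half-maximal effect; plate controls were uninhibited enzyme wells for no effect and no-enzyme background for full effect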
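Activity normalized between no-enzyme (basal) and enzyme-only wells. Conditions: 4 nM human enzyme, 400 uM fluorogenic substrate, citrate/phosphate pH 5.0 with Tween-20, 20 min room temperature, compounds up to 77 uM.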
B2AR arrestin: recruits beta-arrestin to the human beta2-adrenergic receptor; AID 492947; Potency, µM (top dose mostly 46.1 µM), inactives show top-dose activation, usual class: activators; hit rate 0.02% among 330,000; beta-arrestin recruitment to beta2AR, cell-based reporter;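 also: potency is read from the fitted curve at half-maximal effect; 0% = DMSO controls and full agonism = EC100 isoproterenol or metaproterenol; nearly all actives have a fitted effect of over 65% in size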
Target sequence (P07550 whole entry, looked up): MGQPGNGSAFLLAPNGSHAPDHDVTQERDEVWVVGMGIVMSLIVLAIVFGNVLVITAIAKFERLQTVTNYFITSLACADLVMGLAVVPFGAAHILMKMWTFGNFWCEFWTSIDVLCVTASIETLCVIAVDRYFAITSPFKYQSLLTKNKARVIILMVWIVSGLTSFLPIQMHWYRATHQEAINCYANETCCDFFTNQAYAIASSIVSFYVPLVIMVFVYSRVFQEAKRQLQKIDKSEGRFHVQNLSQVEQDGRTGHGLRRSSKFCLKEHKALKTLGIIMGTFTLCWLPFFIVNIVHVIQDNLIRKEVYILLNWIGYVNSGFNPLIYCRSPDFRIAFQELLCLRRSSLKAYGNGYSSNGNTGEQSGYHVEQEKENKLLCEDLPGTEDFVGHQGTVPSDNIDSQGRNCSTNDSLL
GAA glycogen mod: alters human alpha-glucosidase cleavage of glycogen | recombinant GAA, glycogen substrate, Amplex Red glucose oxidase fluorescence | Potency, µM (highest dose often 76.4 µM), for inactives: top-dose activity change, negative = inhibition, actives largely listed as inhibitors | hit rate 0.38% among 300,000 | AID 2100;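 also: potency is read from the fitted curve at half-maximal effect; 0% = full enzyme reaction and -100% = no-enzyme basal signal; the screen sought inhibitors and activators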
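qHTS, 1536-well; enzyme 4 nM final; cpd up to 77 uM; substrate bovine liver glycogen 30 ug; 50 mM citrate/phosphate pH 5.0, 0.01% Tween-20; 37 C, 40 min; Amplex Red detection 45 min RT; Hill fit → AC50.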
Coupling enz: counter-screen for Giardia aldolase inhibitors: coupling enzyme system | coupling enzyme system counterscreen, AmpLite Red fluorescence | activity change, negative = inhibition, % at 58.2 µM, hits read low | hit rate 0.67% among 290,000 | AID 2472; in the data active = activity change below about -30%
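Counterscreen of the coupled detection system alone, without aldolase: glyceraldehyde-3-phosphate coupling enzymes plus AmpLite Red readout. Compounds at 57.5 uM final, 10 min RT preincubation, 20 min RT reaction, fluorescence 525/598 nm.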
* = called active by the depositor; ? = inconclusive; . = no result shown; [ ] = another dose, or the depositor's remark. Unless noted, calls follow the shape of the dose curve; as a rule, active = well fitted curve in the direction sought with a large enough effect; inconclusive = small, poorly fitted or top-dose-only effect, or another doubt; inactive = no such curve, though single readings can be large; an effect the other way counts as inactive or inconclusive. Unless noted, % is scaled to controls: 0 for no effect and ±100 for the full control effect.

SMILES	aGlu spleen mod	GAA inhib	B2AR arrestin	GAA glycogen mod	Coupling enz
CN(C)C(=O)c1ccc(-c2ccc3ncnc(N4CCNCC4)c3c2)cc1	4.5%	.	.	.	6.1
CCCCn1c(SCC(=O)NC(C)CC)nc2ccc(N3CCOCC3)cc2c1=O (configuration not stated)	-1.9%	-6.3%	3.5%	0.2%	-36.0*
Cc1ccc(NC(=S)NNC(=O)c2cn(C)nc2C)cc1	1.6%	-2.7%	-0.2%	28µM*	2.1
O=C1C(Cl)=C(Nc2ccccc2)C(=O)c2ccccc21	-8.1%	?	0.7%	7.6%	-33.2*
CC(=O)C(Sc1nc(N(C)C)nc(N(C)C)n1)C(=O)Nc1ccccc1 (configuration not stated)	-4.0%	-8.0%	0.0%	20µM*	5.9
COC(=O)C1=C(C(=O)OC)[C@@H]2N(C)c3ccc(OC)cc3[C@@]23C[C@@H](C(=O)OC)N(S(=O)(=O)c2ccc(Br)cc2)C3=N1	-1.1%[17.4 µM]	.	.	.	-0.5
CCc1ccc2occ(CC(=O)Nc3nnc(C)s3)c2c1	.	.	.	-4.4%[76.3 µM]	.
Cc1ccc(-c2cc(C(=O)N3CCN(S(=O)(=O)c4ccc(Br)cc4)CC3)[nH]n2)c(C)c1	.	.	.	-1.9%[76.3 µM]	.
O=S(=O)(c1ccc(NC(=S)N/N=C/c2ccc(O)c(O)c2)cc1)N1CCOCC1	-9.2%	.	0.2%	25.1µM*	-2.7
CCN(CC)C(=O)CC(c1ccc(OC)cc1)c1c(OC)cc(OC)c2c(-c3ccccc3)cc(=O)oc12 (configuration not stated)	1.0%	.	.	.	0.3
CCOCCCn1c(=O)c(NC(=O)c2ccc(OCC)cc2)c2n(c1=S)CCCCC2	-9.7%	-3.4%	-0.3%	-0.7%	-1.2
O=S(=O)(/N=C(/Nc1ccccc1F)c1ccccc1)c1ccccc1	-2.2%	-1.4%	-0.4%	-2.3%	3.3
CCOCCCNC(=S)NCCNc1nc2c(C)cccc2cc1C#N	-3.5%	2.0%	-0.6%	-1.0%	-20.1
CC(NC(=O)Nc1ccc(O)cc1)(C(F)(F)F)C(F)(F)F	-3.0%	-8.8%	-0.2%	?	-33.1*
Cc1ccc(-c2[nH]c(=O)n3ccncc23)s1	0.9%	-7.1%	0.1%	39.8µM*	1.4
Oc1ccc(Nc2ncnc3ccccc23)cc1	.	.	0.4%	22.4µM*	0.5
CCCCN(CC)C(=O)CCCn1c(=O)c2cccn2c2ccccc21	.	.	.	9.0%[76.3 µM]	.
CC1=NN(C(N)=S)C(=O)C1N=Nc1ccc(Cl)cc1 (configuration not stated)	.	.	?	.	-0.4
Cc1ccc(NS(=O)(=O)c2ccccc2Cl)c2c1CC(C)(C)O2	-8.4%	-2.4%	-0.2%	-5.7%	.
O=C(CSc1nc2ccccc2n1CCc1ccccc1)c1ccc(O)c(O)c1	-15.5%	-4.5%	-0.3%	3.98µM*	-0.1
CCOC(=O)Nc1c(C(=O)OC)[nH]c2cc(OC)ccc12	-7.9%	9.7%	0.2%	2.2%	-0.5
CCOC(=O)c1nn(-c2ccc(C)cc2)c(=O)c2c(N)scc12	5.4%	1.4%	0.0%	-15.4%	-54.8*
C=CCNC1=C(Cl)C(=O)c2ccccc2C1=O	10.4%	-1.2%	-1.5%	5.5%	-35.2*
COc1ccc(Nc2nc(C)cc(C)c2C(N)=O)c(OC)c1	-1.4%	-5.8%	0.0%	?	-39.9*
COc1cccc(CNc2ccc(Br)cn2)c1O	-3.3%	-13.2%	-0.5%	?	-4.1
SMILES	aGlu spleen mod	GAA inhib	B2AR arrestin	GAA glycogen mod	Coupling enz
O=C(CN1C(=O)c2ccccc2S1(=O)=O)c1ccc(F)c(F)c1	.	.	-0.6%	.	-1.7
COC(=O)Oc1nsnc1N1CCOCC1	1.4%	-22.2%	0.4%	-17.3%	-0.8
COc1ccc(Cn2ccnc2)cc1Br	0.1%	1.3%	.	0.1%	0.5
Cn1nnc(NC(=O)c2ccco2)n1	0.9%	-5.7%	0.1%	-8.3%	-0.2
Oc1ccccc1CNc1ccc2c(c1)OCCO2	-19.8%	-6.2%	-0.8%	?	-1.7
COc1ccccc1NC1=C(N2CCCCC2)C(=O)c2ccccc2C1=O	-0.3%	-2.6%	-0.1%	-5.1%	-50.8*
COc1ccccc1NC(=O)C1=C(C)Nc2nc(SCc3ccccc3)nn2C1c1cccnc1 (configuration not stated)	.	.	.	-4.5%[76.3 µM]	.
CCc1ccc(-c2nn(-c3ccc(OC)cc3)c3c2cnc2ccc(OC)cc23)cc1	.	.	.	-8.1%[76.3 µM]	.
O=S(=O)(Nc1cc2nc3ccccc3nc2n1Cc1ccccc1)c1ccc(Cl)cc1	-16.6%	0.3%	-1.1%	-7.3%	-55.1*
Cc1ccc(S(=O)(=O)NC(=O)Nc2c(C)n(C)n(-c3ccccc3)c2=O)cc1	-8.5%	-1.1%	-0.4%	15.7µM*	-1.5
Cc1ccc(NC2=CC(=O)C(=O)c3ccccc32)c(C)c1	.	.	-1.1%	.	.
Cc1ccc(NC(=S)NNc2ccc([N+](=O)[O-])cc2S(=O)(=O)Nc2ccccc2C(=O)O)cc1C	0.5%	0.1%	-0.8%	22.4µM*	0.3
O=c1cc(-c2ccc(O)cc2)oc2cc(O[C@@H]3O[C@H](CO)[C@H](O)[C@H](O)[C@H]3O)cc(O)c12	2.0%	.	.	.	4.2
Cc1c(NCc2nc3ccccc3[nH]2)c(=O)n(-c2ccccc2)n1C	1.2%	-2.9%	0.3%	11.1µM*	-0.2
COCCn1c(N)c(C(=O)NCC2CCCO2)c2nc3ccccc3nc21 (configuration not stated)	19.2%	?	-0.6%	0.6%	-34.8*
CCOC(=O)c1[nH]c2ccc(OC)cc2c1NC(=S)N1CCN(C(=O)OCC)CC1	-4.4%	1.3%	0.0%	?	-4.8
Cn1cnc([N+](=O)[O-])c1Nc1ccc(O)cc1	-8.7%	?	-0.8%	28µM*	-19.9
Cc1cccc(NC(=O)CCOc2ccccc2)c1C	.	.	-0.7%	3.1%	-3.5
C=CC1=C2C=C(C3CC3)N(CCCOC(C)C)C=C2C(=O)C(C)(OC(=O)c2ccco2)C1=O (configuration not stated)	-2.3%[17.4 µM]	.	.	.	-32.4*
CCCCC/C=C\C/C=C\C/C=C\CCCCCCC(=O)NCCCC(=O)O	1.2%	.	.	.	-0.7
O=C(CSCc1ccc(Cl)cc1)N/N=C/c1ccccc1	-6.4%	-4.0%	0.1%	-18.1%	-37.0*
COc1ccccc1CNC(=O)CSc1ccc(C)cc1	-10.5%	9.9%	-0.1%	-0.8%	-30.2*
CCC(NC(=O)Nc1ccc(O)cc1)(C(F)(F)F)C(F)(F)F	5.3%	1.4%	0.2%	?	-42.6*
Nc1nc(C2CC2)c(Sc2sc(N)nc2C2CC2)s1	1.9%	5.5%	-0.1%	6.31µM*	-2.1

Screening data as filed in PubChem.
